# Data as given in PubChem BioAssay (NCI).
# The panel holds about 83,000 compounds, 20% with a hit somewhere; the sample as a whole holds those more often.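 Percent growth is the endpoint: 0 to 100 indicates growth inhibition (40 means 60% inhibition), 0 means no net growth, and negative values indicate cell death.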 A number with no mark means an inactive call. The source made the active and inactive calls. Rule for the calls: active = growth percent below 10; inactive = the rest.
# System: HL-60(TB) leukemia
# Assay: NCI-60 one-dose screen, 48 h (100 = growth as untreated, 0 = no growth, -100 = all killed)
# Settings: 10 µM unless noted
row,SMILES,growth
1,CCc1cccc(NC(=O)CNc2cc(S(=O)(=O)N(C)C)cc(C)c2C)c1,128%
2,O=c1oc2ccc(-c3ccc(F)cc3F)cc2c(=O)n1-c1ccc(Br)cc1F,58.8%
3,COc1ccc([C@@H]2[C@@H](O)C(=O)N2c2cc(OC)c(OC)c(OC)c2)cc1F,-15.8% (active)
4,O=C(O)c1ccc(-n2cc(CNc3cc(F)c(F)c(F)c3)c(-c3cccc(F)c3)n2)cc1,108%
5,COc1ccc(NC(=O)CSc2nnc(-c3ccc4nc(-c5ccccc5)[nH]c4c3)o2)cc1,101%
6,O=c1c2ccccc2cc2n1CCN=C2c1ccccc1,97.8%
7,NC(N)=Nc1ccc(Oc2cccc(Nc3ccc(Cl)c(C(F)(F)F)c3)c2)cn1,-68% (active)
8,NC(N)=Nc1ccc(Oc2cccc(Nc3ccc(Br)c(C(F)(F)F)c3)c2)cc1,-50.3% (active)
9,CN(C)c1ccc(/C=C2\Cc3c(F)ccc(Br)c3C2=O)cc1,79.6%
10,CN(c1ccc(Br)cc1)S(=O)(=O)c1ccc(-c2cnc(C3CC3)o2)cc1,-25.1% (active)
11,C/C(=N/N)c1nnn(-c2ccc(Br)cc2)c1C,102%
12,COc1cc(-c2nn(C(C)(C)C)cc2-c2ccnc(NCCCNS(=O)(=O)c3ccccc3)n2)ccc1Cl,103%
13,CC(=O)Nc1nc2c(s1)C1=CC[C@H]3[C@@H]4CC[C@H](C(C)=O)[C@@]4(C)CC[C@@H]3[C@@]1(C)CC2,52.5%
14,CN1CCN(c2ccc(/C=N/n3cnc4oc(-c5ccccc5)cc4c3=N)cc2)CC1,121%
15,Cc1nc(N)sc1-c1csc(Nc2ccc(C(F)(F)F)cc2)n1,27.9%
16,CCCCCc1ccc(S(=O)(=O)Nc2cccc(-c3csc(NC(=O)CNCCN(C)C)n3)c2)cc1,63%
17,CCOC(=O)C1=C(C)Nc2nc3ccccc3n2C1c1ccccc1 (stereo not given),85.6%
18,COc1ccc(-c2nnc(SCc3ccc(O)c4ncccc34)n2-c2ccccc2)cc1,10.9%
19,O=S1SC(c2ccccc2)=NN1c1cc(F)cc(F)c1 (stereo not given),32.2%
20,CCn1c(SCC(=O)Nc2cccc(C(=O)/C=C/c3ccccc3Cl)c2)nc2ccccc2c1=O,107%

row,SMILES,growth
1,CCOC(=O)c1c(Nc2ccccc2)nn2c(N)c(C#N)c(-c3ccc(Cl)cc3)nc12,102%
2,CNC(=O)c1cc(Oc2ccc3nc(NC(=O)c4cccc(OC(F)(F)F)c4)sc3c2)ccn1,67.5%
3,Cn1c(SCC(=O)c2ccc(F)cc2)nc2ccccc2c1=O,97.9%
4,Cc1noc(C)c1CSc1nc2ccccc2n1-c1ccccc1,111%
5,CCCc1cc2cc(-n3nc(CC)c4c3CC(C)(C)CC4=O)cc(NC3CCC(O)CC3)c2c(=O)[nH]1 (stereo not given),-2.33% (active)
6,CCOC(=O)c1nn(-c2ccc(C)cc2)c(=O)c2c(N)c(C#N)c(-c3ccc(OC)cc3)cc12,125%
7,N#Cc1c(-c2ccc(Cl)cc2)nc(SCc2ccccc2)nc1N1CCNCC1,1.3% (active)
8,COc1cc(/C=C/C(=O)c2cc(OC)c(OC)c(OC)c2)ccc1OCc1ccccc1,-9.27% (active)
9,CCNC(=O)N1CCc2cc(OC)c(OCCc3ccc(OC)cc3)cc2C1c1ccc([N+](=O)[O-])cc1C (stereo not given),14%
10,Oc1ccc(CSc2nnc(-c3ccc(Oc4ccccc4)cc3)o2)c2cccnc12,19.1%
11,COc1ccc(C(=O)CSc2nc3c(c(Nc4ccc(S(N)(=O)=O)cc4)n2)CCCC3)cc1,101%
12,Cc1cccc(/C=C/C(=O)Nc2ncc(Cc3cccc(C)c3)s2)c1,0.463% (active)
13,O=C(CCCCCCNC(=O)C(O)(O)C(F)(F)F)Nc1ncc(-c2ccc(Br)cc2)s1,6.28% (active)
14,O=S(=O)(NC1CC2CCC1C2)c1ccc2c(c1)C(=NO)c1cc(S(=O)(=O)NC3CC4CCC3C4)ccc1-2 (stereo not given),-29.7% (active)
15,Nc1nc(-c2cccc([N+](=O)[O-])c2)c(N=Nc2cccc([N+](=O)[O-])c2)s1,118%
16,O=C(CCn1cc[n+](CC(=O)c2ccc(-c3ccccc3)cc2)c1)Nc1cccc2cccnc12,13.9%
17,O=C(COc1ccc(/C=C2\C(=O)Nc3ccc(F)cc32)cc1)Nc1ccccc1,95.9%
18,COc1ccc(NC(=O)[C@H](C)N)cc1C(=O)Nc1cccc(-c2cc(=O)c3c(OC)c(OC)c(OC)cc3o2)c1,58.9%
19,CC(Nc1ncnc2ccc(-c3cnc4cnccn34)cc12)c1ccccc1 (stereo not given),52.4%
20,O=[N+]([O-])c1ccc(-c2nnc(SCc3ccc(O)c4ncccc34)o2)cc1,13.7%
